This note sets out measurements from PubChem BioAssay.

As usually defined, the inhibition is the change of the read-out against control, counted positive when it falls. For orientation: AC50 means the midpoint of the concentration-response curve, whichever way the signal moves. Usually IC50 stands for the concentration that gives 50% inhibition.

Test [1] can be described thus: antimalarial activity against Dd2 strain (AID 2302;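 active = growth inhibition above 50% at the single 2 µM test dose, taken to imply half-maximal potency below 2 µM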;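 also: 0% = DMSO untreated growth and 100% = chloroquine plus artemisinin killed control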). The following applies: P. falciparum Dd2 in RBCs, LDH growth readout, 72 h; at 2 µM; stronger effect = higher value.
Test [2] can be described thus: human hepatoma cell viability loss – ATP luminescence, cytotoxicity control for P. falciparum antimalarial project, primary screen (AID 2303;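 active = inhibition above 50%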;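 also: 0% = DMSO wells and 100% = digitonin-killed cells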). The following applies: HepG2 viability, 24-48 h, at 10 µM, stronger effect = higher value.
For test [3], the target named is L-lactate dehydrogenase (Plasmodium falciparum (isolate CDC / Honduras)) (UniProt Q27743). Description: PfLDH activity inhibition – cell lysate, 3D7 strain, counter-screen for P. falciparum growth inhibition project (AID 2304).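 Also: 0% = vehicle and 100% = reference inhibitor.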 The following applies: P. falciparum 3D7 crude extract, LDH APAD/NBT absorbance; at 2 µM; stronger effect = higher value.
The nature of test [4]: inhibition of 3D7 malaria parasite growth – strain 3D7 (AID 2306).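 Also: 0% = DMSO wells and 100% = chloroquine plus artemisinin control wells.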 The following applies: P. falciparum 3D7 erythrocytic growth, LDH absorbance, 72 h; at 2 µM; stronger effect = higher value.
The target in test [5] is Plasmodium falciparum protein kinase 6 (PK6, PF3D7_1337100) (UniProt Q8IDW1). Kind of test: PfPK6 kinase inhibitors, biochemical, TCAMS library (AID 1159586). Conditions: recombinant PfPK6, Kinase-Glo ATP depletion luminescence.
For test [6], the target named is Protein kinase 7 (PK7), Plasmodium falciparum 3D7 (PF3D7_0213400) (UniProt Q7YTF7). Description: inhibition of Plasmodium PK7 catalytic activity – biochemical, TCAMS antimalarial set, Kinase-Glo luminescence (AID 1159587). The following applies: recombinant PfPK7, Kinase-Glo ATP depletion luminescence.
Test [7] concerns the target Calcium-dependent protein kinase 4 (Plasmodium falciparum (isolate 3D7)) (UniProt Q8IBS5). Description: PfCDPK4 kinase inhibitors, biochemical, TCAMS library (AID 1159588; cut-off not given, nearly all actives have IC50 up to about 0.91 µM). Conditions: recombinant PfCDPK4, Kinase-Glo ATP depletion luminescence. A general note: Kinase-Glo reads ATP consumption through a luciferase reaction.
Test [8] in a line: viability loss in pontine glioma line – cell-based, SU-DIPG-XVII, MIPE5.0, CellTiter-Glo, qHTS, dose response (AID 1347060; cut-off not given, nearly all actives have AC50 up to about 26 µM;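 also: cells exposed to compound for 48 hours before viability readout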). The following applies: CellTiter-Glo ATP luminescence. A general note: ATP-based viability assays read luminescence as a measure of living cells.
The nature of test [9]: viability loss in pontine glioma line – cell-based, JHH-DIPG-1, MIPE4.0, CellTiter-Glo, qHTS, dose response (AID 1347062; cut-off not given, nearly all actives have AC50 up to about 27 µM;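 also: cells exposed to compound for two days before readout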). The following applies: JHH-DIPG-1 viability, CellTiter-Glo ATP luminescence.
The nature of test [10]: viability loss in pontine glioma line – cell-based, SU-DIPG-IV, MIPE4.0, CellTiter-Glo, qHTS, dose response (AID 1347063; cut-off not given, nearly all actives have AC50 up to about 30 µM;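 also: compound exposure lasted 48 hours before the viability readout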). The following applies: CellTiter-Glo ATP luminescence.
Test [11] in a line: viability loss in pontine glioma line – cell-based, SU-DIPG-XXV, MIPE5.0, CellTiter-Glo, qHTS, dose response (AID 1347065; cut-off not given, nearly all actives have AC50 up to about 26 µM;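 also: cells exposed to compound for 48 hours before ATP readout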). The following applies: CellTiter-Glo ATP luminescence.
A short description of test [12]: growth inhibition of DIPG cells – cell-based, MIPE4.0 library, CellTiter-Glo luminescence, qHTS (AID 1347066; cut-off not given, nearly all actives have AC50 up to about 30 µM;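 also: cells exposed to compound for 48 hours before readout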). The following applies: SU-DIPG-VI viability, CellTiter-Glo ATP luminescence.
Test [13] in a line: JHH-DIPG-1 glioma cell viability, MIPE5.0 library, CellTiter-Glo luminescence, qHTS (AID 1347067; cut-off not given, nearly all actives have AC50 up to about 26 µM;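 also: cells exposed to compound for 48 hours before readout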). Conditions: JHH-DIPG-1 glioma viability, CellTiter-Glo ATP luminescence.
The nature of test [14]: growth inhibition of DIPG cells – cell-based, MIPE5.0 library, qHTS (AID 1347068; cut-off not given, nearly all actives have IC50 up to about 30 µM;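 also: cells exposed to compound for 48 hours before viability readout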). Conditions: SU-DIPG-XXV viability.
Test [15] is described as follows: viability loss with induced miR-34 in A549 – imaging, A549 dox-inducible miR-34, nuclei and caspase counts, primary screen (AID 1347080;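 active = compounds whose cell count with miR-34 switched on is under 0.7 times the count with it off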). The following applies: A549 miR-34 inducible, Hoechst nuclei count, 48 h.
A short description of test [16]: compounds altering HSF1 focus formation in cells – imaging, Selleck Cancer Library (AID 1347162; in the data active = plate-normalised HSF1 focus index below about 0.46). Conditions: human cells, HSF1 nuclear foci imaging, at 10 µM; SSMD: measured here: HSF1 foci SSMD mean; cell count: measured here: cell number; plate-normalised HSF1 focus index: stronger effect = lower value.
Test [17] is described as follows: blockers of cellular phospholipid synthesis – cell-based, LOPAC library, screen 4, primary screen (AID 1347384). The following applies: animal cells, phospholipid biosynthesis inhibition screen; at 10 µM.
Test [18] can be described thus: galactose survival enhancers in mitochondrial complex I cybrids – cell-based, galactose medium, ATP luminescence, primary screen (AID 1645843;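 active = z-score of at least 1.8 in each of two replicates, scored against plate mean and spread of sample wells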;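 also: positive z means more ATP and so rescue of galactose-driven cybrid death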). The following applies: complex I mutant cybrid cells, 72 h, stronger effect = higher value.

Inconclusive results are not listed. For part of these data: Potency and affinity values are given separately. The source made the active and inactive calls. Unless noted, no rule for the calls is given here.

Chain of Protein kinase 7 (PK7), Plasmodium falciparum 3D7 (PF3D7_0213400) (Q7YTF7 1-343): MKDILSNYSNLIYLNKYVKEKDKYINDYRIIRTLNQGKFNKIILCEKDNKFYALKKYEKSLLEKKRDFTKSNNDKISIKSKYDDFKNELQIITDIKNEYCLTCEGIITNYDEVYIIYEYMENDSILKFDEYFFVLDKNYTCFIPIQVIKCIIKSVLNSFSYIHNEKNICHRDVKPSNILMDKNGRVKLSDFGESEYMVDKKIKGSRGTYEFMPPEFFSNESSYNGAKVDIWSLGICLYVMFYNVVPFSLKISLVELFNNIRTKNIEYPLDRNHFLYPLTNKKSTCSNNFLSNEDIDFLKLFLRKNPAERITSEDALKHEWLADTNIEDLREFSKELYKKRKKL
Chain of Plasmodium falciparum protein kinase 6 (PK6, PF3D7_1337100) (Q8IDW1 1-305): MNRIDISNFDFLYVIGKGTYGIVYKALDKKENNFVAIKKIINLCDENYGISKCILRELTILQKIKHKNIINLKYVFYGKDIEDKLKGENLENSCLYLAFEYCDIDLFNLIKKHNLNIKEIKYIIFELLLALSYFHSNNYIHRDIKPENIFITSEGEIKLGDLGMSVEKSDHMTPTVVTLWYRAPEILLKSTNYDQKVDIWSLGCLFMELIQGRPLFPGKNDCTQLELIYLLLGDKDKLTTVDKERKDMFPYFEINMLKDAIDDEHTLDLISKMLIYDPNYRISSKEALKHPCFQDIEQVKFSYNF
Chain of Calcium-dependent protein kinase 4 (Plasmodium falciparum (isolate 3D7)) (Q8IBS5 whole entry, looked up): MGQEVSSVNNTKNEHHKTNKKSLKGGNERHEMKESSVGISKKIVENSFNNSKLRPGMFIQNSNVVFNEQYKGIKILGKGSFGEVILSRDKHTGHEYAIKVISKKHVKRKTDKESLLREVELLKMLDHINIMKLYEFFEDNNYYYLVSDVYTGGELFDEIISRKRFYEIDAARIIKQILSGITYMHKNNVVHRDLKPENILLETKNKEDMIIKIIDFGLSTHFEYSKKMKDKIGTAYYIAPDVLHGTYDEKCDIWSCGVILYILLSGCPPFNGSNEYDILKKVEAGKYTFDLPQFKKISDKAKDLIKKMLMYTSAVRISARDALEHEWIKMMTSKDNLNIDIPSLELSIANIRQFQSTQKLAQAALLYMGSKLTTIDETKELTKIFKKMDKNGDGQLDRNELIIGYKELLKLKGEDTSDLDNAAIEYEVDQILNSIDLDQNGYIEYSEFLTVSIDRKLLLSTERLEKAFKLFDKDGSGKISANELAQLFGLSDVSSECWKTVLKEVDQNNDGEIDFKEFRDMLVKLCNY
Chain of L-lactate dehydrogenase (Plasmodium falciparum (isolate CDC / Honduras)) (Q27743 whole entry, looked up): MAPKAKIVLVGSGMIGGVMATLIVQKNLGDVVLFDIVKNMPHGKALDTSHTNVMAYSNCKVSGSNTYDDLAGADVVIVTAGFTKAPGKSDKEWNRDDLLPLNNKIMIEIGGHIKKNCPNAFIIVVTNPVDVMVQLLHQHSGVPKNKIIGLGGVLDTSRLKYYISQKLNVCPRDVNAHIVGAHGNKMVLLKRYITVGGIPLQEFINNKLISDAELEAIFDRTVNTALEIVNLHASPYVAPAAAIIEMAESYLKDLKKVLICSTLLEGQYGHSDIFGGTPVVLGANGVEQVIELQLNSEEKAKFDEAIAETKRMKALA

For the molecule `Cc1ccc(Nc2nccc(N(C)c3ccc4c(c3)nc(NC(=O)Cc3ccc(Cl)c(Cl)c3)n4C)n2)cc1S(N)(=O)=O`, the growth inhibition in [1] was 60% (active); in [4], 94% (active). The inhibition was 71% (active) in test [2] and 0% (inactive) in [3]. For the same molecule, the outcome in test [5], in test [6] and in test [7] was inactive.
In the case of `Oc1cccc(Nc2ccnc3cc(-c4nccs4)ccc23)c1`, the inhibition in test [2] was -10% (inactive); in test [3], -7% (inactive). In addition, in test [4], the growth inhibition is 98% (active). Also, the outcome in test [5], in test [6] and in [7] was inactive.
As to `COCCNCc1ncsc1-c1ccc2c(Nc3cc(O)c(Cl)cc3F)ccnc2c1`, the growth inhibition in [1] was 92% (active); in test [4] it was 101% (active). Also, the figures for the inhibition in test [2] and in test [3] were 0% (inactive) and -5% (inactive), respectively. Further, the outcome in test [5], in test [6] and in test [7] was inactive.
Turning to `NS(=O)(=O)CCc1cccc(Nc2nccc(-c3c(-c4cccc(NC(=O)c5c(F)cccc5F)c4)nn4ccccc34)n2)c1`, the growth inhibition was 97% (active) in [1] and 98% (active) in test [4]. The inhibition is 84% (active) in [2] and 3% (inactive) in test [3]. Also, the outcome in test [5] and in [6] was inactive.
Take `CN(C)CCOc1ccc(-c2cc(-c3ccc(Cl)c(O)c3)c(-c3ccnc(N)n3)o2)cc1`: the growth inhibition in [1] was 95% (active); in [4], 100% (active). Also, the inhibition is 43% (inactive) in test [2] and 2% (inactive) in test [3]. Also, the outcome in test [5], in [6] and in test [7] was inactive.
Consider `CN(C)CCNCc1ccc(-c2ccc3c(Nc4ccc(Cl)cc4F)ccnc3c2)o1`, for which the values for the growth inhibition in test [1] and in test [4] were 100% (active) and 99% (active), respectively. The inhibition in [2] is 14% (inactive); in test [3], -4% (inactive). For the same molecule, the result in [5], in test [6] and in test [7] was inactive.
As for `CN(C)CCOc1ccc(-c2cc(-c3ccnc(N)n3)c(-c3ccc(Cl)c(O)c3)o2)cc1`, the growth inhibition was 91% (active) in [1] and 101% (active) in test [4]. The figures for the inhibition in test [2] and in test [3] were 14% (inactive) and 5% (inactive), respectively. The outcome in test [5], in test [6] and in test [7] was inactive.
For `N#Cc1ccc(-c2cnc3ccc(NCCc4cccnc4)nn23)cc1`, the growth inhibition in [1] is 81% (active); in [4], 99% (active). Also, the inhibition in test [2] was 27% (inactive); in test [3], 6% (inactive). In addition, the outcome in test [5], in test [6] and in [7] was inactive.
With `O=C(NCCCN1CCCCC1)c1cccc(Nc2nccc(Nc3ccc(Oc4ccccc4)cc3)n2)c1`, the growth inhibition is 12% (inactive) in [1] and 96% (active) in [4]. In addition, the inhibition is 47% (inactive) in [2] and 2% (inactive) in test [3]. The result in test [5], in test [6] and in [7] was inactive.
Consider `COCCOc1ccc(Nc2nccc(-c3c(-c4cccc(NC(=O)c5c(F)cccc5F)c4)nn4ccccc34)n2)cc1Cl`, for which the growth inhibition is 97% (active) in [1] and 99% (active) in test [4]. In addition, the results for the inhibition in test [2] and in [3] were 53% (active) and 4% (inactive), respectively. Also, the result in test [5] and in [6] was inactive.
As for `CCn1c(-c2nonc2N)nc2c(-c3cccc(NC(=O)Nc4cccc(C(F)(F)F)c4)c3)ncc(OCCCN)c21`, the growth inhibition was 70% (active) in test [1] and 95% (active) in test [4]. For the same molecule, the inhibition in test [2] was 21% (inactive); in [3], 2% (inactive). In addition, the outcome in test [5] and in test [6] was inactive.
For the molecule `CNC(=O)c1ccccc1Nc1nc(Nc2ccc(C(=O)O)cc2)ncc1Cl`, the growth inhibition in [1] and in [4] was 92% (active) in each case. In addition, the inhibition in [2] is 60% (active); in test [3], -2% (inactive). The result in test [5], in test [6] and in [7] was inactive.
As to `CN1CCN(c2ccc(Nc3nccc(-c4c(-c5cccc(NC(=O)c6c(F)cccc6F)c5)nn5ccccc45)n3)cc2)CC1`, the growth inhibition in test [1] and in test [4] was 98% (active) in each case. Also, the inhibition is 86% (active) in [2] and -3% (inactive) in test [3]. Besides, the outcome in test [5] and in test [6] was inactive.
On to `CCN(CC)CCOc1ccc(Nc2ncc3cc(-c4c(Cl)cccc4Cl)c(=O)n(C)c3n2)cc1`, for which the growth inhibition was 91% (active) in test [1] and 90% (active) in [4]. For the same molecule, the inhibition in test [2] was 72% (active); in test [3], 1% (inactive). Further, the outcome in [6], in test [7] and in test [17] was inactive. The AC50 in test [8] was 417 nM (active); in test [9], 2960 nM (active); in test [10] it was 4180 nM (active); in [11], 1860 nM (active); in test [12] it was 20900 nM (active); in test [13], 4680 nM (active). Moreover, in test [14], the IC50 is 2950 nM (active). Further, the fold change was 1.1 (inactive) in test [15] (stronger effect = lower value, cell number ratio, induced over uninduced) and 0.543 in test [15] (measured here: relative caspase fold change +Dox/-Dox). The cell count in [15] (measured here: total cells with miR-34 induction, stronger effect = lower value) came out at 761; in test [15] (measured here: total cells without miR-34 induction), 694; in test [16] it was 5360. The same molecule showed an SSMD in test [16] of -11.2. For the same molecule, the plate-normalised HSF1 focus index in [16] was 0.335 (inactive). Besides, the z-score in [18] was -1.38 (inactive).
Turning to `CCn1c(-c2nonc2N)nc2c(-c3cccc(Cl)c3)ncc(OCCCNCCc3cnc[nH]3)c21`, the figures for the growth inhibition in test [1] and in [4] were 98% (active) and 101% (active), respectively. For the same molecule, the inhibition in test [2] was 16% (inactive); in [3], -3% (inactive). The outcome in [5] and in test [6] was inactive.
As to `O=c1[nH]ccc2nc(N[C@@H]3CCCNC3)nc(Nc3ccc(S(=O)(=O)N4CCOCC4)cc3)c12`, the growth inhibition in [1] is 99% (active); in [4], 96% (active). Moreover, the inhibition in [2] was 13% (inactive); in test [3], 0% (inactive). Moreover, the outcome in [6] and in test [7] was inactive.
In the case of `Cc1cccc(Nc2nc(NCCCCN)nc3cc[nH]c(=O)c23)c1`, the results for the growth inhibition in test [1] and in test [4] were 97% (active) and 98% (active), respectively. The inhibition in test [2] was 34% (inactive); in test [3], 0% (inactive). Further, the result in test [5] and in test [6] was inactive.
For `CCn1c(-c2nonc2N)nc2c(-c3cccc(NC(=O)NC45CC6CC(CC(C6)C4)C5)c3)ncc(OCCCN)c21`, the growth inhibition was 63% (active) in test [1] and 94% (active) in test [4]. The inhibition in test [2] was 100% (active); in [3] it was -2% (inactive). Besides, the outcome in [5] and in [6] was inactive.
For `NCCCNc1nc(Nc2cccc(C(N)=O)c2)c2c(=O)[nH]ccc2n1`, the growth inhibition in test [1] is 49% (inactive); in test [4] it was 99% (active). Moreover, the inhibition in test [2] is 9% (inactive); in test [3], -3% (inactive). Moreover, the result in test [5] and in [6] was inactive.
`CS(=O)(=O)Cc1ccc(Nc2nccc(N3CCCc4cc(NC(=O)Nc5cccc(C(F)(F)F)c5)ccc43)n2)cc1`: the growth inhibition in test [1] was 99% (active); in [4], 102% (active). Besides, the inhibition in [2] was 46% (inactive); in test [3] it was -4% (inactive). Also, the outcome in test [6] and in test [7] was inactive.
